# Experimental data reported in PubChem BioAssay (Tox21).
# Results filed as inconclusive are left out. Where a call stands in place of a potency, no number is given. A number with no mark means an inactive call. Activity calls are given as the source filed them. Unless noted, calls come from the whole dose curve; as a rule, active = well fitted cell-killing curve with a large enough effect in the repeat runs; inconclusive = weak or mixed curves, or effect the other way; inactive = no such curve, though single readings can be large or run the other way.
# Molecular target: Vitamin D3 receptor (Homo sapiens) (UniProt P11473)
# Assay: qHTS assay to identify small molecule antagonists of the vitamin D receptor (VDR) signaling pathway (AID 743223; active = well fitted inhibition curve with a large enough effect in the signal ratio in the repeat runs, not every such curve was filed as active; the % refers to the signal ratio)
# Settings: VDR-UAS-bla HEK293T, beta-lactamase FRET ratio, 16 h; series mostly up to 61 µM
# In short: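 Fluorescence from LiveBLAzer B/G FRET substrate, read after 2 h at room temperature, reflects beta-lactamase reporter activity in VDR-bla cells treated 16 h at 37C with compounds and agonist 1alpha,25-dihydroxyvitamin D3 (3 nM final).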
# Sequence of Vitamin D3 receptor (Homo sapiens) (P11473 whole entry, looked up): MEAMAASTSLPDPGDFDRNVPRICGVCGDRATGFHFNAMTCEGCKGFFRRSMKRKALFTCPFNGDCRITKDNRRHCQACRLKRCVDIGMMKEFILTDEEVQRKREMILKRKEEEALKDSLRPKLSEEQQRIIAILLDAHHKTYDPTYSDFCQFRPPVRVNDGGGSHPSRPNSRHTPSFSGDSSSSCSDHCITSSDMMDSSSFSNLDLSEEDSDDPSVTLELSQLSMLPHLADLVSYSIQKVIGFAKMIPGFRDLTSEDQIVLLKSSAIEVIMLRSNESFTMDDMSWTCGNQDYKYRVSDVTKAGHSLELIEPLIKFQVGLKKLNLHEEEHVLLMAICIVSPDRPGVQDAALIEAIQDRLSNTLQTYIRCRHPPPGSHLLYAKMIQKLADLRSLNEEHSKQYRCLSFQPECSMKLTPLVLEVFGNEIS
SMILES,outcome,"activity change, negative = inhibition"
O=S1OCCO1,inactive,
CNCCCC1c2ccccc2C=Cc2ccccc21,inactive,
NC(=O)Cn1c(=O)cc(CCN2CCN(c3nccc4sccc34)CC2)c2ccc(F)cc21,inactive,
O=C(CCCN1CCC(O)(c2ccc(Br)cc2)CC1)c1ccc(F)cc1,inactive,
Cc1cc(C(=C2C=CC(=Nc3ccc(S(=O)(=O)O)cc3S(=O)(=O)O)C=C2)c2ccc(Nc3ccc(S(=O)(=O)O)cc3)cc2)ccc1N,inactive,
CCCCC(CC)C(=O)OCCOCCOCCOCCOC(=O)C(CC)CCCC (configuration not stated),inactive,
O=C(CCCCCCCCC#CI)Oc1ccccc1,inactive,
CC1CN(c2cc3c(cc2F)c(=O)c(C(=O)O)cn3-c2ccc(F)cc2F)CCN1 (configuration not stated),,0.481% [at 6.95 µM]
CCC(C(=O)OCCOCCN(CC)CC)c1ccccc1 (configuration not stated),inactive,
COC(=O)[C@@H]1CC2=CC(=O)CC[C@]2(C)[C@@]23O[C@@H]2C[C@@]2(C)[C@@H](CC[C@@]24CCC(=O)O4)[C@H]13,inactive,
CC1CC(O)CC(C)(C)C1 (configuration not stated),inactive,
CCOC(=O)/C=C/C(=O)O,inactive,
O=C(O)c1c(O)c(-c2ccccc2)nc2ccccc12,inactive,
CC(CCO)CCc1ccccc1 (configuration not stated),inactive,
COc1ccc(CCC(=O)c2c(O)cc(O[C@@H]3O[C@H](CO)[C@@H](O)[C@H](O)[C@H]3O[C@@H]3O[C@@H](C)[C@H](O)[C@@H](O)[C@H]3O)cc2O)cc1O,inactive,
COc1ccc(C(=O)c2cccc(O)c2)c(OC)c1,inactive,
C/C=C(\C)C(=O)OCCC(C)CCC=C(C)C (configuration not stated),inactive,
CCCCCC=CCC=CCCCCCCCC(=O)OCC,inactive,
C[N+](C)(C)CCOC(N)=O,inactive,
C=CCNc1nc(NCC=C)nc(N2CCN(C(c3ccc(F)cc3)c3ccc(F)cc3)CC2)n1,inactive,

# Tested on: not listed separately
# Assay: qHTS assay to identify small molecule agonists of the vitamin D receptor (VDR) signaling pathway - cell viability counter screen (AID 743224); note: nearly all actives have a fitted effect of over 50% in size; note: potency is the fitted concentration of half-maximal effect
# Settings: VDR-bla HEK293T viability, CellTiter-Glo luminescence, 16 h; series mostly up to 62.6 µM
# In short: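 Compounds were pin-transferred onto VDR-bla cells plated 4 h earlier; following 16 h incubation at 37C, cell viability was quantified by CellTiter-Glo luminescence after 30 min at room temperature.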
SMILES,Potency,"activity change, negative = cytotoxicity"
C1COCO1,inactive,
O=S1OCCO1,inactive,
CNCCCC1c2ccccc2C=Cc2ccccc21,29.8 µM (active),
NC(=O)Cn1c(=O)cc(CCN2CCN(c3nccc4sccc34)CC2)c2ccc(F)cc21,inactive,
O=C(CCCN1CCC(O)(c2ccc(Br)cc2)CC1)c1ccc(F)cc1,inactive,
CCOC(=N)CC(=O)OCC,inactive,
Cc1cc(C(=C2C=CC(=Nc3ccc(S(=O)(=O)O)cc3S(=O)(=O)O)C=C2)c2ccc(Nc3ccc(S(=O)(=O)O)cc3)cc2)ccc1N,inactive,
CCCCC(CC)C(=O)OCCOCCOCCOCCOC(=O)C(CC)CCCC (configuration not stated),inactive,
CCCCN(CCCC)CCCOC(=O)c1ccc(N)cc1,inactive,
O=C(CCCCCCCCC#CI)Oc1ccccc1,inactive,
CN(C(=O)C(Cl)Cl)c1ccc(OC(=O)c2ccco2)cc1,inactive,
CC1CN(c2cc3c(cc2F)c(=O)c(C(=O)O)cn3-c2ccc(F)cc2F)CCN1 (configuration not stated),,-0.741% [at 5.95 µM]
CCC(C(=O)OCCOCCN(CC)CC)c1ccccc1 (configuration not stated),inactive,
CCCCCCCCCCCC(=O)[O][Sn]([CH2]CCC)([CH2]CCC)[O]C(=O)CCCCCCCCCCC,23.7 µM (active),
CC1CC(O)CC(C)(C)C1 (configuration not stated),inactive,
CCOC(=O)/C=C/C(=O)O,inactive,

SMILES,Potency,"activity change, negative = cytotoxicity"
CO/N=C1\CN(c2nc3c(cc2F)c(=O)c(C(=O)O)cn3C2CC2)CC1CN (configuration not stated),inactive,
C=CC(=O)NCOCC(C)C,inactive,
O=C(O)c1c(O)c(-c2ccccc2)nc2ccccc12,inactive,
CC(CCO)CCc1ccccc1 (configuration not stated),inactive,
COc1ccc(CCC(=O)c2c(O)cc(O[C@@H]3O[C@H](CO)[C@@H](O)[C@H](O)[C@H]3O[C@@H]3O[C@@H](C)[C@H](O)[C@@H](O)[C@H]3O)cc2O)cc1O,inactive,
COc1ccc(C(=O)c2cccc(O)c2)c(OC)c1,inactive,
CCC(C)(C)C1CCC(O)CC1 (configuration not stated),inactive,
Cc1ccccc1N1C(=O)c2cc(S(N)(=O)=O)c(Cl)cc2NC1C (configuration not stated),inactive,
C/C=C(\C)C(=O)OCCC(C)CCC=C(C)C (configuration not stated),inactive,
O=C(O)c1cccc(O)c1,inactive,
COc1cc2c(N3CCN(C(=O)Nc4ccc(OC(C)C)cc4)CC3)ncnc2cc1OCCCN1CCCCC1,inactive,
CCOC(=O)c1ccccc1C,inactive,
CCCCCC=CCC=CCCCCCCCC(=O)OCC,29.8 µM (active),
C[N+](C)(C)CCOC(N)=O,inactive,
CCCCC(=O)O[C@]1(C(=O)CO)CC[C@H]2[C@@H]3CCC4=CC(=O)CC[C@]4(C)[C@H]3[C@@H](O)C[C@@]21C,inactive,
C=CCNc1nc(NCC=C)nc(N2CCN(C(c3ccc(F)cc3)c3ccc(F)cc3)CC2)n1,inactive,
